# Source: PubChem BioAssay
# Mdm2 MdmX PPI – inhibitors of human Mdm2-MdmX association, primary screen, cell-based, luminescence, split luciferase, SaOS-2, uHTS. Protein Mdm4 (Homo sapiens) + E3 ubiquitin-protein ligase Mdm2 (Homo sapiens), …. SaOS-2 split-luciferase Mdm2/MdmX complementation. inhibition, % at 8 µM. hit rate 3% among 330,000. AID 485346, 2010;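 active = inhibition of at least 50% at 8 µM in the primary screen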
# Target sequence (O15151 whole entry, looked up): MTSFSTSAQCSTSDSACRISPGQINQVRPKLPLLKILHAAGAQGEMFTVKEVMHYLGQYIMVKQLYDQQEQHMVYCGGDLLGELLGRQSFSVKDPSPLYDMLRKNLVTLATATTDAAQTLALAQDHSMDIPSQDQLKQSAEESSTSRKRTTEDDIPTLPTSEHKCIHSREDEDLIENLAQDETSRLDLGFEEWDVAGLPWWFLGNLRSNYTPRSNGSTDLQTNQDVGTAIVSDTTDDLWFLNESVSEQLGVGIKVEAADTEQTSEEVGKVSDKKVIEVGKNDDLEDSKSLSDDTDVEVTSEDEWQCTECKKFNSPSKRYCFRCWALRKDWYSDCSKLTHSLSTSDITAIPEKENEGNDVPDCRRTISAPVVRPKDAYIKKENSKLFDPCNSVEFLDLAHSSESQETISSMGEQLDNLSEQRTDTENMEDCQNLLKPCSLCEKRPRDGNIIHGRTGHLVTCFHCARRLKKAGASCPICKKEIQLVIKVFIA
# Target sequence (Q00987 whole entry, looked up): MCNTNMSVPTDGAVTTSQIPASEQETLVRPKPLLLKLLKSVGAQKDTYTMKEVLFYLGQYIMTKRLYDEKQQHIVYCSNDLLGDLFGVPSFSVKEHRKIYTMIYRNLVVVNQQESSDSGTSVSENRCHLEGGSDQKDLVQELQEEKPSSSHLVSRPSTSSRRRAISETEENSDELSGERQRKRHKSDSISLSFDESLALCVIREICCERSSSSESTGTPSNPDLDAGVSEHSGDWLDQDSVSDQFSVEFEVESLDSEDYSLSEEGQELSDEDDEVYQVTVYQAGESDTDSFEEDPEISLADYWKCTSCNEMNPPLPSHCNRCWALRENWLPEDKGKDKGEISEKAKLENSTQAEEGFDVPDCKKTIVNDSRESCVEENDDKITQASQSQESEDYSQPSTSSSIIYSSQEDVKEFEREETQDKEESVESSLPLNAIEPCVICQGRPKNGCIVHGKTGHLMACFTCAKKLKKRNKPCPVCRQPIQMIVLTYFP
# Gli-Sufu antag – Gli-Sufu pathway antagonists, primary screen, luciferase luminescence, Sufu-KO-LIGHT cells, uHTS | hit rate 0.74% among 340,000 | AID 588413, 2011 | Sufu-KO-LIGHT fibroblasts, Gli luciferase reporter luminescence | inhibition, % at 5 µM;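 active = inhibition above about 55%, limit read from the data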
# Shn3 inh set2 – reduction of Shn3 3'UTR firefly luciferase signal, primary screen, Schnurri-3 inhibitor project, cell-based, Clone20 osteoblasts, set 2; Clone20 osteoblast Shn3 3'UTR firefly luciferase, 24 h; inhibition, % at 12.5 µM; hit rate 0.52% among 360,000; AID 588674, 2011;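 active = mean inhibition of at least 75% with every replicate also reaching 75%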
# Beta cell apopt – inhibitors of cytokine-induced beta cell apoptosis, primary screen, luminescence; protection from apoptosis, % (no concentration beside the values); INS-1E cytokine-induced death, ATP luminescence, 48 h; percent of positive-control rescue, neutral wells zero; hit rate 0.8% among 300,000;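 active = Every replicate reaches about 75%, or at least half do and their mean reaches it too, limit read from the data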;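 also: higher means more ATP so stronger rescue from cytokine killing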
# CSC inhib – cancer stem cell viability inhibitors, primary screen, luminescence | hit rate 1.1% among 300,000 | cancer stem cell-like cells viability | AID 2717, 2010 | inhibition, % at 7.5 µM; in the data active = inhibition above about 75%; tested in HMLE shEcad cells
# PAX8 reporter – inhibitors of PAX8-driven TPO luciferase reporter, primary screen, RMG-I cells, single concentration | SteadyGlo, 24 h | inhibition, % at 12.6 µM | hit rate 1.2% among 360,000 | AID 652154, 2013;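 active = mean replicate inhibition at least 60% with every replicate also reaching 60%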;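 also: luciferase light reporting Pax8 driven TPO promoter activity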
# Mdm2-MdmX conf – Mdm2-MdmX complex disruptors, retested hits, confirmation, luminescence, single concentration. shares compounds with Mdm2 MdmX PPI. AID 489028, 2010. hit rate 55% among 10,000. inhibition, % at 8 µM. Mdm2-MdmX binding, luminescent assay; in the data active = inhibition above about 40%
# Full FLuc ctr – full-length luciferase signal inhibition, confirmation, counter-screen for Mdm2/MdmX interaction inhibitor project, cell-based, single concentration, SaOS-2. SaOS-2 full-length luciferase counterscreen, luminescence. inhibition, % at 8 µM. hit rate 77% among 6,200. shares compounds with Mdm2 MdmX PPI. AID 504607, 2011;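 active = mean inhibition at 8 µM reaching about 37%, which flags the compound as non-specific, limit read from the data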;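 also: p53-null SaOS-2 cells with luciferase driven by a doxycycline-inducible promoter; compound on cells about two nights before reading with doxycycline added after day one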
# Numbers stand for hits; - = inactive; . = no result given; ! = not active in a repeat. Compounds with a hit are over-represented: about 4% of the library has one in this group of screens.
SMILES,Mdm2 MdmX PPI,Gli-Sufu antag,Shn3 inh set2,Beta cell apopt,CSC inhib,PAX8 reporter,Mdm2-MdmX conf,others
O=C(Nc1ccccc1[N+](=O)[O-])C1=C(O)CCn2c1nc1ccccc12,71,-,-,-,-,.,-,
Cc1ccccc1NCc1ccc(O)c2ncccc12,83.9,-,-,.,-,.,76.0,Full FLuc ctr=41.3
CN(C)C(=O)C[C@@H]1CC[C@@H]2[C@H](COC[C@H](O)CN2CC2CCCCC2)O1,.,.,.,.,.,-,.,
CNC(=O)c1ccc(NC(=O)C2CCN(c3ncnc4sc(C)c(C)c34)CC2)cc1,62.1,-,-,-,-,-,59.8,Full FLuc ctr=58.5
COc1ccc(Cl)cc1NC(=O)CC(=O)Nc1cc(Cl)ccc1OC,66,-,-,-,-,-,-,
CS(=O)(=O)Nc1ccc2c(c1)[C@@H]1C[C@@H](CC(=O)NCc3ccc(Cl)cc3)O[C@H](CO)[C@@H]1O2,.,.,.,.,.,-,.,
Cc1nn(C)c(C)c1NC(=O)CSc1nc(C2CC2)nc2c1cnn2-c1ccccc1,-,-,-,-,-,-,.,
C#CCOCCOCCOCCNc1nc(N2CCN(C(=O)CCCCCCCCCCNC(=O)[C@H](CCCCN)n3cc(C)nn3)CC2)nc(N2CCN(C(=O)CCCCCCCCCCNC(=O)[C@@H]([C@H](C)O)n3cc(C)nn3)CC2)n1,78,-,-,-,-,.,-,
COc1ccccc1NC(=O)c1cc2c(CO)cnc(C)c2oc1=Nc1cccc(C(N)=O)c1,79,-,-,-,-,-,41,Full FLuc ctr=90
O=C(N/N=C/c1ccccc1C(=O)O)c1ccc(COc2cccc3cccnc23)cc1,-,-,-,-,-,-,.,
N#C[C@@H]1[C@H](c2ccccc2-c2ccccc2)[C@H](CO)N1C(=O)NC1CCCC1,.,.,.,.,.,-,.,
COc1ccc(S(=O)(=O)N(C)C[C@@H]2Oc3ccc(NS(=O)(=O)c4ccccc4)cc3C(=O)N([C@H](C)CO)C[C@@H]2C)cc1,.,.,.,.,.,-,.,
C[C@]12C=CC(=O)N1CCc1c2[nH]c2ccccc12,.,.,.,.,.,-,.,
Cc1cc(-c2nnc(CSc3nnc(NC(=O)c4ccc(C(C)(C)C)cc4)s3)o2)ccc1[N+](=O)[O-],59,-,-,-,-,-,-,
CC(=O)N1[C@@H]2c3ccc(C4=CCCCC4)c(=O)n3C[C@@H]2[C@@H](CO)[C@@H]1C(=O)N1CCCCC1,.,.,.,.,.,-,.,
CCCN(C)C[C@H]1OCCCC[C@@H](C)Oc2ccc(NS(=O)(=O)c3cccs3)cc2C(=O)N([C@H](C)CO)C[C@@H]1C,.,.,.,.,.,-,.,
COc1ccc2nc(Nc3ccc4c(c3)OCO4)sc2c1,-,-,-,-,-,.,.,
Cc1ccc(NC(=O)CSc2nc3ccccc3c(=O)n2CCCN2CCCCC2)cc1Cl,99.8,-,-,-,-,-,77.8,Full FLuc ctr=54.7
CCOc1ccc(-c2nc3n(c(=O)c2C#N)CCS3)cc1,-,-,-,-,-,-,.,
CCCN(CCC)C(=S)NC(=O)c1ccc(-c2ccccc2)cc1,55.2,-,-,-,-,.,-,
C[C@@H]1CCCCO[C@@H](CN(C)S(=O)(=O)c2ccc(F)cc2)[C@H](C)CN([C@@H](C)CO)C(=O)c2cc(NC(=O)c3ccccc3)ccc2O1,.,.,.,.,.,-,.,
CC(=O)c1c(C)[nH]c(C(=O)Nc2cccc(S(=O)(=O)N(C)c3ccccc3)c2)c1C,-,-,-,-,-,-,.,
COc1ccccc1Cn1c(=S)[nH]c2cc(C(=O)N3CCN(c4ccccc4OC)CC3)ccc2c1=O,61,-,-,-,-,-,42,Full FLuc ctr=54
CC(C)n1c(SCC(=O)Nc2nc3c(s2)CCCC3)nc2c1c(=O)n(C)c(=O)n2C,60,-,-,-,-,-,-,Full FLuc ctr=40
Cc1nn(Cc2c(F)cccc2Cl)c(C)c1NC(=O)C1CC1,-,-,-,-,-,-,.,
SMILES,Mdm2 MdmX PPI,Gli-Sufu antag,Shn3 inh set2,Beta cell apopt,CSC inhib,PAX8 reporter,Mdm2-MdmX conf,others
O=C(c1c[nH]c2ccccc12)C(Cl)c1ccccc1 (stereo unspecified),79,-,-,-,83,81,69,Full FLuc ctr=52
COc1ccc2cc1Oc1ccc(cc1)CC1c3c(cc(OC)c4c3Oc3cc5c(cc3O4)CCNC5C2)CCN1C (stereo unspecified),100,-,-,.,-,.,100,Full FLuc ctr=-
Nc1c(C(=O)Nc2ccc(F)cc2)sc(=S)n1-c1ccccc1F,72,-,-,-,-,-,-,
CN(Cc1cnc2nc(N)nc(N)c2n1)c1ccc(C(=O)N[C@@H](CCC(=O)O)C(=O)O)cc1,-,57!,-,-,86!,-,72,Full FLuc ctr=-
Cc1noc(C)c1NC(=O)N[C@@H]1CC[C@H](CC(=O)NCc2ccc(Cl)c(Cl)c2)O[C@@H]1CO,.,.,.,.,.,-,.,
O=C(Nc1ccccc1)N[C@H]1CC[C@@H](CCNS(=O)(=O)c2ccccc2F)O[C@H]1CO,.,.,.,.,.,-,.,
C[C@H](CO)N1C[C@H](C)[C@@H](CN(C)C(=O)Nc2ccc(C(F)(F)F)cc2)OCCCC[C@H](C)Oc2ccc(NC(=O)C3CCCCC3)cc2C1=O,.,.,.,.,.,-,.,
CCc1ccc(S(=O)(=O)/N=C2\C=C(Nc3ccc(O)cc3)C(=O)c3ccccc32)cc1,100,88,95,115,.,.,97,Full FLuc ctr=-
Cc1ccc(-c2cc(C(=O)N3CCN(c4ccccc4O)CC3)c3ccccc3n2)cc1,57,-,-,-,-,-,-,
COc1ccc(C2CC(=O)c3cnc(NC(=O)c4ccccc4)nc3C2)c(OC)c1 (stereo unspecified),58,-,-,-,-,.,41,Full FLuc ctr=71
Cc1c(Cl)cccc1NC(=S)N=Nc1c(O)n(CN2CCOCC2)c2ccccc12,81.9,-,-,-,-,.,63.1,Full FLuc ctr=51.4
CCc1ccc(NC(=O)c2nc(S(=O)(=O)Cc3ccccc3)ncc2Cl)cc1,99,.,96,-,105,-,84,Full FLuc ctr=51
CCOC(=O)c1c(NC(C)=O)sc2c(OCC(O)CN(CC)CC)c(Br)ccc12 (stereo unspecified),85,-,-,-,-,-,-,
O=C(c1cccc(F)c1)N1CC[C@@H]2[C@H](CO)Nc3ccc(C#Cc4ccc(F)cc4)cc3[C@@H]21,.,.,.,.,.,-,.,
Cc1cc(NCCOCCO)n2ncc(-c3ccc(Cl)cc3)c2n1,61,-,-,-,-,-,54,Full FLuc ctr=59
Cc1ccccc1Nc1nc(N)nc(COC(=O)c2cccn2C)n1,-,-,-,-,.,-,.,
CCOC(=O)c1c(C)[nH]c(C)c1C(=O)CSc1nc2ccccc2c(=O)n1-c1ccc(CC)cc1,56.2,-,89.8,109.9,-,-,-,Full FLuc ctr=95.6
CN1CCC(=C2c3ccccc3C(O)c3ccccc32)CC1 (stereo unspecified),-,-,-,.,.,-,.,
